Reference: PubChem BioAssay AID1159580 (chemical genetic matrix, 2015)
“And” between values parts separate entries of the source, which are not always exact repeats. Equal values may be shown once. Hit rate of the full screen: of about 5,500 compounds, about 2,000 (36%) were called active. Another 18% or so got no clear call; they are omitted. No stated cut-off is given here; in the data, active means normalized growth mostly below about 0.91 (no sharp cut-off); inconclusive means no clear call, values can overlap the other calls; inactive means mostly above about 0.92. This is one part of the list.

Experiment: chemical genetic growth profiling, strain panel (AID 1159580);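 further: tested at 20 µM; growth read once vehicle control cultures reached saturation at 30 °C; 1 = growth at the plate median or of vehicle wells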
Settings: S. cerevisiae deletion strains, growth OD

In the case of O=C(O)CCCc1ccccc1, the normalized growth (locus YAL021C, strain ccr4, stronger effect = lower value) is reported as 0.962 (inactive), the normalized growth (locus YAL026C, strain drs2, stronger effect = lower value) is reported as 0.989 (inactive) and the normalized growth (locus YAL030W, strain snc1, stronger effect = lower value) is reported as 0.988 (inactive). For the same compound, the normalized growth (locus YBL061C, strain skt5, stronger effect = lower value) was 0.991 (inactive), the normalized growth (locus YBR009C, strain hhf1, stronger effect = lower value) was 0.988 (inactive) and the normalized growth (locus YBR021W, strain FUR4, stronger effect = lower value) was 0.955 (inactive). For the same compound, the normalized growth (locus YBR023C, strain chs3, stronger effect = lower value) was 0.994 (inactive), the normalized growth (locus YBR171W, strain sec66, stronger effect = lower value) was 0.975 (inactive) and the normalized growth (locus YBR229C, strain ROT2, stronger effect = lower value) was 0.999 (inactive). For the same compound, the normalized growth (locus YBR231C, strain swc5, stronger effect = lower value) was 1 (inactive), the normalized growth (locus YBR279W, strain paf1, stronger effect = lower value) was 0.974 (inactive) and the normalized growth (locus YCL011C, strain gbp2, stronger effect = lower value) was 0.98 (inactive). For the same compound, the normalized growth (locus YCL016C, strain dcc1, stronger effect = lower value) was 0.985 (inactive), the normalized growth (locus YCL029C, strain bik1, stronger effect = lower value) was 0.982 (inactive) and the normalized growth (locus YCL069W, strain vba3, stronger effect = lower value) was 0.981 (inactive). For the same compound, the normalized growth (locus YCR088W, strain abp1, stronger effect = lower value) was 0.973 (inactive), the normalized growth (locus YDL005C, strain med2, stronger effect = lower value) was 0.979 (inactive) and the normalized growth (locus YDL035C, strain GPR1, stronger effect = lower value) was 1.01 (inactive). For the same compound, the normalized growth (locus YDL040C, strain nat1, stronger effect = lower value) was 0.989 (inactive), the normalized growth (locus YDL074C, strain BRE1, stronger effect = lower value) was 1 (inactive) and the normalized growth (locus YDL101C, strain DUN1, stronger effect = lower value) was 1 (inactive). The normalized growth (locus YDL185W, strain tfp1, stronger effect = lower value) was 0.948 (inactive), the normalized growth (locus YDL192W, strain arf1, stronger effect = lower value) was 0.996 (inactive) and the normalized growth (locus YDR001C, strain nth1, stronger effect = lower value) was 0.977 (inactive). The normalized growth (locus YDR069C, strain doa4, stronger effect = lower value) was 1 (inactive), the normalized growth (locus YDR101C, strain arx1, stronger effect = lower value) was 0.941 (inactive) and the normalized growth (locus YDR137W, strain rgp1, stronger effect = lower value) was 1 (inactive). For the same compound, the normalized growth (locus YDR150W, strain NUM1, stronger effect = lower value) was 0.998 (inactive), the normalized growth (locus YDR159W, strain sac3, stronger effect = lower value) was 0.981 (inactive) and the normalized growth (locus YDR162C, strain NBP2, stronger effect = lower value) was 1 (inactive). For the same compound, the normalized growth (locus YDR195W, strain ref2) was 1.04 (inactive), the normalized growth (locus YDR297W, strain sur2, stronger effect = lower value) was 0.991 (inactive) and the normalized growth (locus YDR318W, strain mcm21, stronger effect = lower value) was 0.986 (inactive). The normalized growth (locus YDR334W, strain swr1, stronger effect = lower value) was 0.978 (inactive), the normalized growth (locus YDR335W, strain msn5, stronger effect = lower value) was 0.988 (inactive) and the normalized growth (locus YDR388W, stronger effect = lower value) was 0.999 (inactive). For the same compound, the normalized growth (locus YDR392W, strain spt3, stronger effect = lower value) was 0.963 (inactive), the normalized growth (locus YDR502C, strain sam2, stronger effect = lower value) was 0.981 (inactive) and the normalized growth (locus YEL003W, strain gim4, stronger effect = lower value) was 0.986 (inactive). The normalized growth (locus YEL037C, strain rad23, stronger effect = lower value) was 0.989 (inactive), the normalized growth (locus YEL061C, strain CIN8 (second series), stronger effect = lower value) was 0.983 (inactive) and the normalized growth (locus YEL061C, strain CIN8, stronger effect = lower value) was 0.999 (inactive). For the same compound, the normalized growth (locus YER015W, strain faa2, stronger effect = lower value) was 1 (inactive), the normalized growth (locus YER016W, strain bim1, stronger effect = lower value) was 0.989 (inactive) and the normalized growth (locus YER110C, stronger effect = lower value) was 1 (inactive). The normalized growth (locus YER111C, strain swi4, stronger effect = lower value) was 0.992 (inactive), the normalized growth (locus YER155C, strain BEM2 (second series), stronger effect = lower value) was 1.01 (inactive) and the normalized growth (locus YER155C, strain BEM2, stronger effect = lower value) was 0.975 (inactive). The normalized growth (locus YER167W, strain BCK2, stronger effect = lower value) was 1 (inactive), the normalized growth (locus YFR010W, strain ubp6, stronger effect = lower value) was 0.997 (inactive) and the normalized growth (locus YGL078C, strain dbp3, stronger effect = lower value) was 0.933 (inactive). The normalized growth (locus YGL086W, strain mad1, stronger effect = lower value) was 0.97 (inactive), the normalized growth (locus YGL167C, strain pmr1, stronger effect = lower value) was 0.995 (inactive) and the normalized growth (locus YGL173C, strain kem1, stronger effect = lower value) was 0.997 (inactive). For the same compound, the normalized growth (locus YGL227W, strain vid30, stronger effect = lower value) was 0.977 (inactive), the normalized growth (locus YGL240W, strain doc1, stronger effect = lower value) was 1 (inactive) and the normalized growth (locus YGL248W, strain PDE1, stronger effect = lower value) was 0.997 (inactive). For the same compound, the normalized growth (locus YGL253W, strain hxk2, stronger effect = lower value) was 0.974 (inactive), the normalized growth (locus YGR135W, strain pre9, stronger effect = lower value) was 1.04 (inactive) and the normalized growth (locus YGR229C, strain SMI1, stronger effect = lower value) was 1.01 (inactive). The normalized growth (locus YGR252W, strain gcn5, stronger effect = lower value) was 0.939 (inactive), the normalized growth (locus YHR013C, strain ard1, stronger effect = lower value) was 1.01 (inactive) and the normalized growth (locus YHR027C, strain rpn1, stronger effect = lower value) was 1.01 (inactive). The normalized growth (locus YHR030C, strain SLT2, stronger effect = lower value) was 1 (inactive) and 0.818 (active), the normalized growth (locus YHR079C, strain IRE1 (second series), stronger effect = lower value) was 0.975 (inactive) and the normalized growth (locus YHR079C, strain IRE1, stronger effect = lower value) was 0.801 (active). For the same compound, the normalized growth (locus YHR094C, strain hxt1, stronger effect = lower value) was 0.995 (inactive), the normalized growth (locus YHR129C, strain ARP1, stronger effect = lower value) was 0.993 (inactive) and the normalized growth (locus YHR142W, strain chs7, stronger effect = lower value) was 0.988 (inactive). The normalized growth (locus YHR200W, strain rpn10, stronger effect = lower value) was 0.996 (inactive), the normalized growth (locus YIL066C, strain RNR3, stronger effect = lower value) was 0.999 (inactive) and the normalized growth (locus YIL073C, strain SPO22, stronger effect = lower value) was 1.06 (inactive). For the same compound, the normalized growth (locus YIL125W, strain kgd1, stronger effect = lower value) was 0.892 (active), the normalized growth (locus YIR030C, strain dcg1, stronger effect = lower value) was 0.988 (inactive) and the normalized growth (locus YJL092W, strain hpr5, stronger effect = lower value) was 0.985 (inactive). For the same compound, the normalized growth (locus YJL095W, strain BCK1 (second series), stronger effect = lower value) was 0.989 (inactive), the normalized growth (locus YJL095W, strain BCK1, stronger effect = lower value) was 0.998 (inactive) and 0.811 (active) and the normalized growth (locus YJL115W, strain asf1, stronger effect = lower value) was 0.986 (inactive). For the same compound, the normalized growth (locus YJL129C, strain trk1, stronger effect = lower value) was 0.983 (inactive), the normalized growth (locus YJL134W, strain LCB3, stronger effect = lower value) was 1.01 (inactive) and the normalized growth (locus YJL154C, strain vps35, stronger effect = lower value) was 0.976 (inactive). For the same compound, the normalized growth (locus YJL164C, strain tpk1, stronger effect = lower value) was 0.987 (inactive), the normalized growth (locus YJL166W, strain qcr8, stronger effect = lower value) was 0.992 (inactive) and the normalized growth (locus YJL168C, strain set2, stronger effect = lower value) was 0.998 (inactive). For the same compound, the normalized growth (locus YJL187C, strain SWE1 (second series), stronger effect = lower value) was 0.99 (inactive) and the normalized growth (locus YJL187C, strain SWE1, stronger effect = lower value) was 0.99 (inactive).
